Test results as given in PubChem BioAssay (NCATS).
Where “and” joins values, the source holds several entries; their conditions need not be identical. Equal values may be shown once. Results filed as inconclusive are left out. Entries that show only a call come without a potency. A number with no mark means an inactive call. Calls of active or inactive are those of the source. The call rests on the fitted dose curve; in most records, active means well fitted curve in the direction sought with a large enough effect; inconclusive means small, poorly fitted or top-dose-only effect, or another doubt; inactive means no such curve, though single readings can be large; an effect the other way counts as inactive or inconclusive.

Experiments:
HaCat [1] = assay: Cytotoxic Profiling of Annotated Libraries Using Quantitative High-Throughput Screening (AID 1296008); conditions: Five cell lines viability, CellTiter-Glo ATP luminescence, 48-72 h; max response: active compounds read low; further: nearly all actives have a fitted effect of over 60% in size
In short: (§1)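 Cytotoxicity was measured as CellTiter-Glo ATP luminescence, read after 10 min at room temperature. Compound treatment of the cells lasted 48 or 72 hr at 37 degrees Celsius in a qHTS format.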

KB-3-1 = assay: as above; conditions: Five cell lines viability, CellTiter-Glo ATP luminescence, 48-72 h; max response: active compounds read low
In short: as §1

NIH3T3 [2] = assay: as above; conditions: Five cell lines viability, CellTiter-Glo ATP luminescence, 48-72 h; max response: active compounds read low
In short: as §1

MCC-13 = assay: qHTS assay to identify novel small-molecules to repurpose for Merkel cell carcinoma treatment (AID 1296009); conditions: MCC and control cell lines, CellTiter-Glo viability, 72 h; series mostly up to 46 µM; further: nearly all actives have a fitted effect of over 60% in size
In short: (§2)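 Cell viability, measured as CellTiter-Glo luminescence, was normalized between DMSO and no-cell wells. The cells had been exposed to 8- or 11-point compound dilutions for 72 hr at 37 degree celsius.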

MCC-26 = assay: as above; conditions: MCC and control cell lines, CellTiter-Glo viability, 72 h; series mostly up to 46 µM
In short: as §2

MKL-1 = assay: as above; conditions: MCC and control cell lines, CellTiter-Glo viability, 72 h; series mostly up to 46 µM
In short: as §2

MKL-2 = assay: as above; conditions: MCC and control cell lines, CellTiter-Glo viability, 72 h; series mostly up to 46 µM
In short: as §2

NIH3T3 [3] = assay: as above; conditions: MCC and control cell lines, CellTiter-Glo viability, 72 h; at 44.8 µM (top of the series) unless noted
In short: as §2

UISO = assay: as above; conditions: MCC and control cell lines, CellTiter-Glo viability, 72 h; series mostly up to 46 µM
In short: as §2

WaGa = assay: as above; conditions: MCC and control cell lines, CellTiter-Glo viability, 72 h; series mostly up to 46 µM
In short: as §2

C33A = assay: Primary qHTS to identify gynecologic anti-cancer compounds using libraries of approved drugs and bioactive compounds (AID 1345084); conditions: Gynecologic cancer cell panel viability, ATPlite luminescence, 48 h; series mostly up to 57.5 µM; further: nearly all actives have a fitted effect of over 55% in size
In short: (§3)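 In this quantitative HTS, cell killing is estimated from loss of ATP-dependent luciferase light. Cells see five compound concentrations over a 48 h exposure.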

CAOV3 = assay: as above; conditions: Gynecologic cancer cell panel viability, ATPlite luminescence, 48 h; series mostly up to 57.5 µM
In short: as §3

CASKI = assay: as above; conditions: Gynecologic cancer cell panel viability, ATPlite luminescence, 48 h; series mostly up to 57.5 µM
In short: as §3

Es-2 = assay: as above; conditions: Gynecologic cancer cell panel viability, ATPlite luminescence, 48 h; series mostly up to 57.5 µM
In short: as §3

HeLa = assay: as above; conditions: Gynecologic cancer cell panel viability, ATPlite luminescence, 48 h; series mostly up to 57.5 µM
In short: as §3

Hek293T [4] = assay: as above; conditions: Gynecologic cancer cell panel viability, ATPlite luminescence, 48 h, control line for the selectivity index; series mostly up to 57.5 µM
In short: as §3

JEG-3 = assay: as above; conditions: Gynecologic cancer cell panel viability, ATPlite luminescence, 48 h; series mostly up to 57.5 µM
In short: as §3

HACAT [5] = assay: qHTS assay to identify novel small-molecules to repurpose for Merkel cell carcinoma treatment (AID 1296009); conditions: MCC and control cell lines, CellTiter-Glo viability, 72 h; at 44.8 µM (top of the series) unless noted; further: nearly all actives have a fitted effect of over 60% in size
In short: as §2

HEK293T [6] = assay: as above; conditions: MCC and control cell lines, CellTiter-Glo viability, 72 h; at 44.8 µM (top of the series) unless noted
In short: as §2

OV90 = assay: Primary qHTS to identify gynecologic anti-cancer compounds using libraries of approved drugs and bioactive compounds (AID 1345084); conditions: Gynecologic cancer cell panel viability, ATPlite luminescence, 48 h; series mostly up to 57.5 µM; further: nearly all actives have a fitted effect of over 55% in size
In short: as §3
Potency means the concentration at half of the fitted maximal effect.

CC(C)(C)NC(=O)[C@H]1CC[C@H]2[C@@H]3CC[C@H]4NC(=O)C=C[C@]4(C)[C@H]3CC[C@]12C
max response (HaCat [1]): -13.8% and -8.14% | max response (KB-3-1): 9.49% and 2.45% | max response (NIH3T3 [2]): 2.59% | outcome (NIH3T3 [2]): inactive | Potency (MCC-13): inactive | Potency (MCC-26): inactive | Potency (MKL-1): inactive | Potency (MKL-2): inactive | outcome (NIH3T3 [3]): inactive | Potency (UISO): inactive | Potency (WaGa): inactive | Potency (C33A): inactive | Potency (CAOV3): inactive | Potency (CASKI): inactive | Potency (Es-2): inactive | Potency (HeLa): inactive | Potency (Hek293T [4]): inactive | Potency (JEG-3): inactive

CCn1cc(C(=O)O)c(=O)c2cc(F)c(N3CCNCC3)nc21
max response (HaCat [1]): -2.73% | outcome (HaCat [1]): inactive | max response (KB-3-1): -1.65% and 0.264% | outcome (NIH3T3 [2]): inactive | outcome (HACAT [5]): inactive | outcome (HEK293T [6]): inactive | Potency (MCC-13): inactive | Potency (MKL-1): inactive | Potency (MKL-2): inactive | outcome (NIH3T3 [3]): inactive | Potency (UISO): inactive | Potency (WaGa): inactive | Potency (C33A): inactive | Potency (CAOV3): inactive | Potency (CASKI): inactive | Potency (Es-2): inactive | Potency (Hek293T [4]): inactive | Potency (JEG-3): inactive | Potency (OV90): inactive

CN1CCCC(n2nc(Cc3ccc(Cl)cc3)c3ccccc3c2=O)CC1 (stereo not given)
max response (HaCat [1]): 3.73% | outcome (HaCat [1]): inactive | max response (KB-3-1): -6.94% and -2.19% | max response (NIH3T3 [2]): 5% | outcome (HACAT [5]): inactive | Potency (MCC-13): inactive | Potency (MKL-1): 1480 nM (active) | Potency (MKL-2): 15 µM (active) and 418 nM (active) | Potency (UISO): 13200 nM (active) | Potency (WaGa): 296 nM (active) | Potency (C33A): inactive | Potency (CAOV3): inactive | Potency (CASKI): inactive | Potency (Hek293T [4]): inactive | Potency (JEG-3): inactive

CS(=O)(=O)c1ccc([C@@H](O)[C@@H](CO)NC(=O)C(Cl)Cl)cc1
max response (HaCat [1]): 4.09% | outcome (HaCat [1]): inactive | max response (KB-3-1): -5.5% | max response (NIH3T3 [2]): 1.24% and 2.73% | outcome (HACAT [5]): inactive | Potency (MCC-13): inactive | Potency (MKL-1): inactive | Potency (MKL-2): inactive | Potency (UISO): inactive | Potency (WaGa): inactive | Potency (C33A): inactive | Potency (CAOV3): inactive | Potency (CASKI): inactive | Potency (Es-2): inactive | Potency (HeLa): inactive | Potency (Hek293T [4]): inactive | Potency (JEG-3): inactive | Potency (OV90): inactive

COc1c(N2CCNC(C)C2)c(F)cc2c(=O)c(C(=O)O)cn(C3CC3)c12 (stereo not given)
outcome (HaCat [1]): inactive | max response (KB-3-1): 0.558% | outcome (KB-3-1): inactive | max response (NIH3T3 [2]): -3.19% | outcome (NIH3T3 [2]): inactive | outcome (HACAT [5]): inactive | Potency (MCC-13): inactive | Potency (MCC-26): inactive | Potency (MKL-1): inactive | Potency (MKL-2): inactive | outcome (NIH3T3 [3]): inactive | Potency (UISO): inactive | Potency (WaGa): inactive | Potency (C33A): inactive | Potency (CAOV3): inactive | Potency (CASKI): inactive | Potency (Es-2): inactive | Potency (HeLa): inactive | Potency (Hek293T [4]): inactive | Potency (JEG-3): inactive | Potency (OV90): inactive

O=S(=O)(c1cccc2cnccc12)N1CCCNCC1
outcome (HaCat [1]): inactive | max response (KB-3-1): -15.9% | outcome (KB-3-1): inactive | max response (NIH3T3 [2]): 0.496% and -3.33% | outcome (HACAT [5]): inactive | outcome (HEK293T [6]): inactive | Potency (MCC-13): inactive | Potency (MKL-1): inactive | Potency (MKL-2): inactive | Potency (UISO): inactive | Potency (WaGa): inactive | Potency (C33A): inactive | Potency (CAOV3): inactive | Potency (CASKI): inactive | Potency (Es-2): inactive | Potency (HeLa): inactive | Potency (Hek293T [4]): inactive | Potency (JEG-3): inactive | Potency (OV90): inactive

O=C(O)CSCC(=O)NC1CCSC1=O (stereo not given)
outcome (HaCat [1]): inactive | outcome (KB-3-1): inactive | max response (NIH3T3 [2]): 2.01% | outcome (NIH3T3 [2]): inactive | outcome (HACAT [5]): inactive | outcome (HEK293T [6]): inactive | Potency (MCC-13): inactive | Potency (MCC-26): inactive | Potency (MKL-1): inactive | Potency (MKL-2): inactive | outcome (NIH3T3 [3]): inactive | Potency (UISO): inactive | Potency (WaGa): inactive | Potency (C33A): inactive | Potency (CAOV3): inactive | Potency (CASKI): inactive | Potency (Es-2): inactive | Potency (HeLa): inactive | Potency (Hek293T [4]): inactive | Potency (JEG-3): inactive | Potency (OV90): inactive

COc1cc(NS(=O)(=O)c2ccc(N)cc2)nc(OC)n1
outcome (HaCat [1]): inactive | max response (KB-3-1): 3.08% | outcome (KB-3-1): inactive | max response (NIH3T3 [2]): -5.03% and -1.81% | outcome (HACAT [5]): inactive | Potency (MCC-13): inactive | Potency (MCC-26): inactive | Potency (MKL-1): inactive | Potency (MKL-2): inactive | Potency (UISO): inactive | Potency (WaGa): inactive | Potency (C33A): inactive | Potency (CAOV3): inactive | Potency (CASKI): inactive | Potency (Es-2): inactive | Potency (Hek293T [4]): inactive | Potency (JEG-3): inactive

Cc1cccc(N(C)C(=S)Oc2ccc3ccccc3c2)c1
max response (HaCat [1]): 0.266% and 1.06% | max response (KB-3-1): 1.04% | outcome (KB-3-1): inactive | max response (NIH3T3 [2]): -1.35% and 4.99% | Potency (MCC-13): inactive | Potency (MKL-1): inactive | Potency (MKL-2): inactive | Potency (UISO): inactive | Potency (WaGa): inactive | Potency (C33A): inactive | Potency (CAOV3): inactive | Potency (CASKI): inactive | Potency (Es-2): inactive | Potency (HeLa): inactive | Potency (Hek293T [4]): inactive | Potency (OV90): inactive

COC(=O)Nc1nc2ccc(C(=O)c3ccccc3)cc2[nH]1
max response (HaCat [1]): 4.64% | outcome (HaCat [1]): inactive | Potency (KB-3-1): 623 nM (active) | Potency (NIH3T3 [2]): 18.8 µM (active) and 2.64 µM (active) | outcome (HACAT [5]): inactive | Potency (MCC-13): 3720 nM (active) | Potency (UISO): 4180 nM (active) | Potency (CAOV3): inactive | Potency (Es-2): 2820 nM (active) | Potency (HeLa): 1000 nM (active) | Potency (OV90): 8910 nM (active)

CC1=CC(=O)c2ccccc2C1=O
outcome (HaCat [1]): inactive | max response (KB-3-1): 1.53% | outcome (KB-3-1): inactive | max response (NIH3T3 [2]): -2.61% | outcome (NIH3T3 [2]): inactive | outcome (HACAT [5]): inactive | outcome (HEK293T [6]): inactive | Potency (MCC-13): inactive | Potency (MKL-1): inactive | Potency (MKL-2): inactive | outcome (NIH3T3 [3]): inactive | Potency (UISO): inactive | Potency (WaGa): inactive | Potency (C33A): inactive | Potency (CAOV3): inactive | Potency (CASKI): inactive | Potency (Es-2): inactive | Potency (HeLa): inactive | Potency (Hek293T [4]): inactive | Potency (JEG-3): inactive | Potency (OV90): inactive

O=C(NCC1CN(c2ccc(N3CCOCC3=O)cc2)C(=O)O1)c1ccc(Cl)s1 (stereo not given)
outcome (HaCat [1]): inactive | max response (KB-3-1): -19.6% | max response (NIH3T3 [2]): 3.35% | outcome (NIH3T3 [2]): inactive | outcome (HACAT [5]): inactive | Potency (MCC-13): inactive | Potency (MKL-1): inactive | Potency (MKL-2): inactive | outcome (NIH3T3 [3]): inactive | Potency (UISO): inactive | Potency (WaGa): inactive | Potency (C33A): inactive | Potency (CAOV3): inactive | Potency (CASKI): inactive | Potency (Es-2): inactive | Potency (HeLa): inactive | Potency (Hek293T [4]): inactive | Potency (JEG-3): inactive | Potency (OV90): inactive
